Compound activity: PubChem BioAssay, National Center for Advancing Translational Sciences (NCATS)
Gal4-VP16 FLuc = inhibits Gal4-VP16 luciferase reporter, ROR gamma counter-screen; Drosophila S2 Gal4-VP16 UAS-luciferase, luminescence, 20 h; Potency, µM (highest dose often 53.6 µM), hits mostly inhibitors; 310,000 compounds, 3.5% hits; AID 2546;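 note: Gal4-VP16 expression switched on by copper sulfate through the metallothionein promoter; nearly all actives have a fitted effect of over 50% in size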
Sfp inh = inhibitors of Bacillus subtilis Sfp phosphopantetheinyl transferase; Q9F4F7; Biochemical Sfp PPTase activity, qHTS; Potency, µM, hits mostly inhibitors; 310,000 compounds, 3.5% hits;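 note: the enzyme is Sfp with the accession as filed and its product quenches rhodamine fluorescence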
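Sfp 15 nM + cpd, 15 min RT; start w/ rhodamine-CoA 5 uM, BHQ-2-YbbR 12.5 uM (final); 50 mM Hepes pH 7.6, 10 mM MgCl2, 0.01% NP-40, 0.01% BSA; read 525/598 nm at 0 and 30 min.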
ALDH1A1 block = blocks purified human ALDH1A1 activity. P00352. Purified ALDH1A1, NADH fluorescence, propionaldehyde substrate. Potency, µM (titrated, usually from 75.3 µM), hits mostly inhibitors. 220,000 compounds, 7.3% hits. AID 1030; active = well fitted inhibition curve with a large enough effect, not every such curve was filed as active; inconclusive = small, poorly fitted or top-dose-only effect, or another doubt; inactive = no such curve, though single readings can be large or run the other way
RORgamma inh = blocks mouse ROR gamma transcriptional activity. Potency, µM (series often up to 53.6 µM), actives largely listed as inhibitors. Drosophila S2 Gal4-RORgamma UAS-luciferase reporter, 20 h. P51450. 310,000 compounds, 5.4% hits; note: nearly all actives have a fitted effect of over 60% in size
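Using a luciferase readout, inhibitors were identified by reduced reporter activity in Drosophila cells coexpressing a copper-inducible Gal4–ROR gamma fusion and UAS-driven Photinus luciferase, incubated 20 hr after 700 uM copper sulfate.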
PLK1 PBD inh = PLK1 (human) polo-box domain binding inhibition; Plk1 PBD binding of FITC phosphopeptide, fluorescence polarization; Potency, µM, hits mostly inhibitors; 360,000 compounds, 2.8% hits; note: series mostly up to about 57 µM; nearly all actives have a fitted effect of over 65% in size
Target sequence (P53350 whole entry, looked up, the tested form may be a part): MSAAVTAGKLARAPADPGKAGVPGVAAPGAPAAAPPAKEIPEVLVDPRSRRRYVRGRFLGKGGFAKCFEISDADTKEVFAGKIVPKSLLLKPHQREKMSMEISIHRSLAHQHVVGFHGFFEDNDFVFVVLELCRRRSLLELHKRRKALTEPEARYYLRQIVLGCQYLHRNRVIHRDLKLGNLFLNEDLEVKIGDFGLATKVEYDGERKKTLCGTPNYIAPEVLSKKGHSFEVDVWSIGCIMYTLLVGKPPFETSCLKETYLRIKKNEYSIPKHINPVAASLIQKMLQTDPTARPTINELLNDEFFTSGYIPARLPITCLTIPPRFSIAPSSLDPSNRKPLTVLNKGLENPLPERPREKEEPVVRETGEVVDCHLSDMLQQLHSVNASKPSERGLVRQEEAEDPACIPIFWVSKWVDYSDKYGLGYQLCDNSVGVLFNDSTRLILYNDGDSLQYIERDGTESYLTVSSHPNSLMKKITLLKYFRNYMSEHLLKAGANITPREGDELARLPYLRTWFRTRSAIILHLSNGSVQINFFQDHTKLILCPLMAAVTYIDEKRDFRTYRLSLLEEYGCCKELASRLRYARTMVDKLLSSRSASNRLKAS
Each line names hits and unclear results; the compound was inactive in the other large screens. Shown are actives, neighbours in structure and some others; about 12% of the full set was active somewhere. Unless noted, calls come from the whole dose curve; as a rule, active = well fitted curve in the direction sought with a large enough effect; inconclusive = small, poorly fitted or top-dose-only effect, or another doubt; inactive = no such curve, though single readings can be large; an effect the other way counts as inactive or inconclusive.

CCn1ncc(Br)c1C(=O)Nc1ccccc1OC	PLK1 PBD inh 21µM
COc1cccc(NC(=S)Nc2cccnc2)c1	RORgamma inh inconclusive
COc1ccccc1CN1CCCC2(CCN(C(C)=O)CC2)C1	none (no result: PLK1 PBD inh)
CN(C)c1ccc(/C=C/C(=O)c2ccc(O)cc2)cc1	none (no result: Gal4-VP16 FLuc, Sfp inh, ALDH1A1 block, RORgamma inh)
COC(=O)CCC(=O)NNC(=O)c1ccc(Cl)cc1Cl	RORgamma inh 11µM
CCCCCC(=O)NC(Cc1ccc(OC)c([N+](=O)[O-])c1)C(=O)O (stereo not drawn)	ALDH1A1 block 12.6µM, PLK1 PBD inh 21.2µM
CC(=O)Nc1ccc(S(=O)(=O)N(C)CC(=O)OC(C)C(=O)NC2(C#N)CCCCC2)cc1 (stereo not drawn)	none (no result: Gal4-VP16 FLuc, Sfp inh, ALDH1A1 block, RORgamma inh)
COc1cccc2c1CCc1c-2nc2ccccc2c1C(=O)O	Gal4-VP16 FLuc 10µM, RORgamma inh inconclusive (no result: ALDH1A1 block)
COc1ccc(OC)c(NC(=O)c2cccc(S(=O)(=O)N(Cc3ccccc3)c3ccccc3OC)c2)c1	none
O=C(CSc1nc2ncccc2[nH]1)c1cccc([N+](=O)[O-])c1	Gal4-VP16 FLuc inconclusive, ALDH1A1 block 8.9µM, RORgamma inh inconclusive
c1ccc2c(Nc3nc4c(s3)CCCC4)cccc2c1	Gal4-VP16 FLuc inconclusive, Sfp inh 50.1µM, ALDH1A1 block inconclusive, RORgamma inh 12.6µM, PLK1 PBD inh inconclusive
O=C(CCCn1c(=S)[nH]c2ccc(Br)cc2c1=O)NCC1CCCO1 (stereo not drawn)	ALDH1A1 block 1.4µM
COc1ccc(-n2c(=O)cnc3cnc(N4CCOCC4)nc32)cc1	none (no result: PLK1 PBD inh)
CNNC(=S)NC1CC2CC1C1C=CCC21 (stereo not drawn)	RORgamma inh inconclusive
CC1=CC(C)(C)Nc2ccc(OC(=O)CN3C(=O)c4cccc5cccc(c45)C3=O)cc21	Sfp inh 40µM, ALDH1A1 block 11µM, PLK1 PBD inh inconclusive
O=c1ccc(-c2nc3ccccc3n2C(CCc2ccccc2)c2nc3ccccc3[nH]2)c[nH]1 (stereo not drawn)	none (no result: Gal4-VP16 FLuc, Sfp inh, ALDH1A1 block, RORgamma inh)
Fc1ccc(CNC(=S)Nc2ccccc2Cl)cc1	Gal4-VP16 FLuc inconclusive, RORgamma inh 11µM
COc1ccccc1C1OC(=O)CC1C(=O)OC[C@@H]1CCCN2CCCCC12 (stereo partly drawn)	none (no result: PLK1 PBD inh)
CN1\C(=C/C=C/C=C/C=[N+](C)C)C(C)(C)c2ccccc21	Sfp inh 56µM, ALDH1A1 block 25µM, RORgamma inh inconclusive
c1ccc2cc(-c3cc(-c4cc(-c5ccc6ccccc6c5)on4)no3)ccc2c1	none (no result: Gal4-VP16 FLuc, Sfp inh, RORgamma inh, PLK1 PBD inh)
COc1ccc(NC(=S)Nc2ccc(OC)cc2OC)c(OC)c1	Gal4-VP16 FLuc inconclusive, Sfp inh inconclusive, ALDH1A1 block 20µM, RORgamma inh inconclusive, PLK1 PBD inh 27µM
Cc1cc2c(cc1C)-c1nnnn1C(C)(C)C2	ALDH1A1 block 7.1µM
COc1ccc(N(C(=O)c2snc(C(N)=O)c2N)C(C(=O)NC2CCCC2)c2cccs2)cc1OC (stereo not drawn)	none (no result: ALDH1A1 block)
COc1cccc(N(C(=O)CCl)C(C(=O)NCCc2ccccc2)c2cccs2)c1 (stereo not drawn)	RORgamma inh 13µM
Clc1ccc(-c2cccs2)nn1	none
C/C(CC(=O)Nc1ccccn1)=N\NC(=O)c1ccc2ccccc2c1	ALDH1A1 block 5.6µM
CCCn1c(=O)c(C(=O)NCc2ccc3c(c2)OCO3)c(O)c2ccccc21	Gal4-VP16 FLuc inconclusive, RORgamma inh 13µM (no result: ALDH1A1 block)
CC(=O)Nc1ccc(C(=S)NCCCO)cc1	Sfp inh inconclusive, ALDH1A1 block inconclusive, RORgamma inh inconclusive, PLK1 PBD inh 19µM
O=C1NC[C@@H](CCCCN2C[C@H](Cc3ccc(O)cc3)N(CCc3ccccc3)C(=O)C2=O)N(CCc2ccc(O)cc2)C1=O	none (no result: Gal4-VP16 FLuc, Sfp inh, ALDH1A1 block, RORgamma inh)
CCC(=O)NC(=S)Nc1cc(C(=O)O)ccc1OC	none
CC(=O)N(CN1C(=O)c2ccccc2C1=O)c1ccccc1	ALDH1A1 block inconclusive
CC(C)(C)C(=O)NC1CC2CCCC(C1)N2C(=O)Nc1ccccc1Cl (stereo not drawn)	none (no result: ALDH1A1 block)
O=[N+]([O-])c1ccc(O)c(/C=N/NC(=S)Nc2ccc(Cl)cc2Cl)c1	Gal4-VP16 FLuc 2.5µM, RORgamma inh 2.5µM, PLK1 PBD inh inconclusive (no result: ALDH1A1 block)
CCCc1nc2ccccc2n1C(=S)SC	Gal4-VP16 FLuc inconclusive, RORgamma inh 11.2µM
NC(=O)CSCc1nc2ccccc2s1	Sfp inh 56.2µM, ALDH1A1 block 7.94µM, RORgamma inh inconclusive, PLK1 PBD inh inconclusive
Cc1cc(NC(=O)CSc2cn(CCNC(=O)c3ccccc3)c3ccccc23)no1	ALDH1A1 block inconclusive, PLK1 PBD inh inconclusive
C1=CC2CC1CC2CN1CCN(c2ccccc2)CC1 (stereo not drawn)	none
Cc1sc2nc(-c3ccccn3)[nH]c(=O)c2c1-c1ccccc1	Gal4-VP16 FLuc 4.5µM, Sfp inh 18µM, RORgamma inh 1.1µM, PLK1 PBD inh 19µM
